Source: the supplement of paper PMC11732987, “Enantioselective OTUD7B fragment discovery through chemoproteomics screening and high-throughput optimisation” (Communications Chemistry, 2025)
Unmarked numbers belong to inactive results.

What was measured:
Assay in all cases: log2 ratio of Biotin-Ahx-Ub-VS probe labelling (fragment/DMSO); higher = less target engagement (more negative = stronger competition), active = hit call of the paper (q ≤ 0.05, log2 ratio ≤ -1)
Details in all cases: compound concentration: 200 uM; treatment time: 3 h
USP19 = molecular target: T1, USP19 (UniProt O94966)
T1 sequence (whole entry): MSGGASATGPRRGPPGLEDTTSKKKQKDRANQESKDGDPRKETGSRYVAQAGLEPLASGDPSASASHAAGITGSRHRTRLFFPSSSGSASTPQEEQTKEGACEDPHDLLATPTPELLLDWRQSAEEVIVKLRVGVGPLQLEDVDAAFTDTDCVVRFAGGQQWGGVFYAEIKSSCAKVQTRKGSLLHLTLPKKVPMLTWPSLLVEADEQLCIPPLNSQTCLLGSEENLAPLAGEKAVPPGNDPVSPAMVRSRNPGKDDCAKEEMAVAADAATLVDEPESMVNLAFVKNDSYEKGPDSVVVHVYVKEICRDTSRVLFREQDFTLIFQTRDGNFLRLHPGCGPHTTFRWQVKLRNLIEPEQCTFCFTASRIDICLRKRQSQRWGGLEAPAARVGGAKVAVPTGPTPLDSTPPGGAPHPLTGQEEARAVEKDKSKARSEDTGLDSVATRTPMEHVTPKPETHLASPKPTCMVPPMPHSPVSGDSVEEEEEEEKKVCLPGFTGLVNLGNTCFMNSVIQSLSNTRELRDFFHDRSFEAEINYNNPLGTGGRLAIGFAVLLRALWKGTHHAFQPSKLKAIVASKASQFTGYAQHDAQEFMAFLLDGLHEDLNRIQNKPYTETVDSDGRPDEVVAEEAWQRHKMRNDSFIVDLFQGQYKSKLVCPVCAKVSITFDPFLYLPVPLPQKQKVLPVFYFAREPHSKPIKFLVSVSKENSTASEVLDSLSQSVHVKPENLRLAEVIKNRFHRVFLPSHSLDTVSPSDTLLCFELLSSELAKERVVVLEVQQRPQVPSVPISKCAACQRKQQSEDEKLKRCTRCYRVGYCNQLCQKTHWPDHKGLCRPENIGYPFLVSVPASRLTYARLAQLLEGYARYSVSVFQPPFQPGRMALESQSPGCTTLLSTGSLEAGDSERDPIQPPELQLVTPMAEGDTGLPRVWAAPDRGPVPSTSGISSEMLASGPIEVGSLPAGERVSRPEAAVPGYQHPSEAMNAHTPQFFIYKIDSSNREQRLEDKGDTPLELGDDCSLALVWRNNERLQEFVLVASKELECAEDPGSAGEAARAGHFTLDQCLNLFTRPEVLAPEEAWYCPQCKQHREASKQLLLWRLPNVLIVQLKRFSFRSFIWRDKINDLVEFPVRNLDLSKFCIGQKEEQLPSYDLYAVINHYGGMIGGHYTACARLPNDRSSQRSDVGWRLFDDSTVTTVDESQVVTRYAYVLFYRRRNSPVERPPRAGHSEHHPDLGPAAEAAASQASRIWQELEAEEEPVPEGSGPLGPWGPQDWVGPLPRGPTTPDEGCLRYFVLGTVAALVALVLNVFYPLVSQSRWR
How it was run: (§1)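 Average log2 ratios of fragment over vehicle were obtained by unpaired t-test from global-median-normalised Spectronaut label-free quantities. Proteins with ≥2 unique peptides were included. HEK293T lysate (495 µg per sample) was treated in triplicate with fragment at 200 µM or vehicle for 3 h, then with Biotin-Ahx-Ub-VS at 0.5 µM final for 1 h, and labelled DUBs were NeutrAvidin-enriched and run by diaPASEF LC-MS/MS.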

USP24 = USP24 (UniProt Q9UPU5)
How it was run: as §1

USP25 = molecular target: T2, USP25 (UniProt Q9UHP3)
T2 sequence (whole entry): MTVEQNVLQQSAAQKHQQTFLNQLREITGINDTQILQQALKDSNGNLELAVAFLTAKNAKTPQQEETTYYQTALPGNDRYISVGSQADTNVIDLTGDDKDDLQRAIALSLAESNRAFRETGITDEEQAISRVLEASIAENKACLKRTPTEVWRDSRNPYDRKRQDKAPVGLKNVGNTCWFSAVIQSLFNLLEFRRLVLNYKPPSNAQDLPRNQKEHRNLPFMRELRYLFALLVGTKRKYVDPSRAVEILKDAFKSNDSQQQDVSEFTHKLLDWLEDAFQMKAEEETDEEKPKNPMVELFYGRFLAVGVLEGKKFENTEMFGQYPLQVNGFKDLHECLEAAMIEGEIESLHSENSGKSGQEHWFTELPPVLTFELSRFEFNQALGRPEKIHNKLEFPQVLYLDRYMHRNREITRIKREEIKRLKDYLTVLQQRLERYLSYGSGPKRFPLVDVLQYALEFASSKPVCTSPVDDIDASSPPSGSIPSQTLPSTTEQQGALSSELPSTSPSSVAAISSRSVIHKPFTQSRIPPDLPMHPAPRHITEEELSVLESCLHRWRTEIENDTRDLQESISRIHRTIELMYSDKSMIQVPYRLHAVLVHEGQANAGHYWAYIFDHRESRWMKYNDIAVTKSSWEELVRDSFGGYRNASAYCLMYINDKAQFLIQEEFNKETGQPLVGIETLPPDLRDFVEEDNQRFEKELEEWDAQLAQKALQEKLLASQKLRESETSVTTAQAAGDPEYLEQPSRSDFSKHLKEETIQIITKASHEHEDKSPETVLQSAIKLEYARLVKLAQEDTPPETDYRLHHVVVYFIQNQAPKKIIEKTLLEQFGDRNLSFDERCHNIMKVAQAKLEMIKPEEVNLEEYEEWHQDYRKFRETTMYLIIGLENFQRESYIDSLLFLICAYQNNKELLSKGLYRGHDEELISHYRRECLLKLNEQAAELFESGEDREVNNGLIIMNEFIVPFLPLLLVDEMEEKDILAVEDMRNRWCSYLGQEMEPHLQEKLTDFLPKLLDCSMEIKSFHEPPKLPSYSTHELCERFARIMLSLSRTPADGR
How it was run: as §1

USP28 = molecular target: T3, USP28 (UniProt Q96RU2)
T3 sequence (whole entry): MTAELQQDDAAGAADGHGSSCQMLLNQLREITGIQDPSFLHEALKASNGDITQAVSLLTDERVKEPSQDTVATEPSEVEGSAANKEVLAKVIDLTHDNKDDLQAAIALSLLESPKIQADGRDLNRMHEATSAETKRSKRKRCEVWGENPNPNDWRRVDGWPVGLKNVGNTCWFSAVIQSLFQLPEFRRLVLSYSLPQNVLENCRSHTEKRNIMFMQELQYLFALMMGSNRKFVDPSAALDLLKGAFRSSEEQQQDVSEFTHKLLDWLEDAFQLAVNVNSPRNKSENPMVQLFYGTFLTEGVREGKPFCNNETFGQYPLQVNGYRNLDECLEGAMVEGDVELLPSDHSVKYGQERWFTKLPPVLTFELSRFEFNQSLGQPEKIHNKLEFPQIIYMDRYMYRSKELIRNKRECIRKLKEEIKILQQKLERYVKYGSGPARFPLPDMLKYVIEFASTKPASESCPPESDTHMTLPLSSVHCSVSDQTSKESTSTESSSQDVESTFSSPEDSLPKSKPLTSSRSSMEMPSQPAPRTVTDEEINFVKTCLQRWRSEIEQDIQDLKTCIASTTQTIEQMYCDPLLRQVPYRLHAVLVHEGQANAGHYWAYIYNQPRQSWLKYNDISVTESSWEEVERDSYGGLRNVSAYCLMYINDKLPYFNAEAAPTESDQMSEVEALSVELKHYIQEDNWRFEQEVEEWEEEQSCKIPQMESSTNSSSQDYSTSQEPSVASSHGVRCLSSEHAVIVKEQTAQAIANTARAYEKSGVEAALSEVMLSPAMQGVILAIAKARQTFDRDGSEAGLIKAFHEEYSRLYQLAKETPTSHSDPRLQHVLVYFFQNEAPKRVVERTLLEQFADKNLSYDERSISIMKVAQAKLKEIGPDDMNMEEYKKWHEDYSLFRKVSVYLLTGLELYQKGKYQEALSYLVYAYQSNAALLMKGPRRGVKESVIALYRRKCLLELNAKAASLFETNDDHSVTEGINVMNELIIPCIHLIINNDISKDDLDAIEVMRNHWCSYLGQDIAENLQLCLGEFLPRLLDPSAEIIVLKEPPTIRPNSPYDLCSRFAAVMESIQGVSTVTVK
How it was run: as §1

USP24, sequence (Q9UPU5 whole entry): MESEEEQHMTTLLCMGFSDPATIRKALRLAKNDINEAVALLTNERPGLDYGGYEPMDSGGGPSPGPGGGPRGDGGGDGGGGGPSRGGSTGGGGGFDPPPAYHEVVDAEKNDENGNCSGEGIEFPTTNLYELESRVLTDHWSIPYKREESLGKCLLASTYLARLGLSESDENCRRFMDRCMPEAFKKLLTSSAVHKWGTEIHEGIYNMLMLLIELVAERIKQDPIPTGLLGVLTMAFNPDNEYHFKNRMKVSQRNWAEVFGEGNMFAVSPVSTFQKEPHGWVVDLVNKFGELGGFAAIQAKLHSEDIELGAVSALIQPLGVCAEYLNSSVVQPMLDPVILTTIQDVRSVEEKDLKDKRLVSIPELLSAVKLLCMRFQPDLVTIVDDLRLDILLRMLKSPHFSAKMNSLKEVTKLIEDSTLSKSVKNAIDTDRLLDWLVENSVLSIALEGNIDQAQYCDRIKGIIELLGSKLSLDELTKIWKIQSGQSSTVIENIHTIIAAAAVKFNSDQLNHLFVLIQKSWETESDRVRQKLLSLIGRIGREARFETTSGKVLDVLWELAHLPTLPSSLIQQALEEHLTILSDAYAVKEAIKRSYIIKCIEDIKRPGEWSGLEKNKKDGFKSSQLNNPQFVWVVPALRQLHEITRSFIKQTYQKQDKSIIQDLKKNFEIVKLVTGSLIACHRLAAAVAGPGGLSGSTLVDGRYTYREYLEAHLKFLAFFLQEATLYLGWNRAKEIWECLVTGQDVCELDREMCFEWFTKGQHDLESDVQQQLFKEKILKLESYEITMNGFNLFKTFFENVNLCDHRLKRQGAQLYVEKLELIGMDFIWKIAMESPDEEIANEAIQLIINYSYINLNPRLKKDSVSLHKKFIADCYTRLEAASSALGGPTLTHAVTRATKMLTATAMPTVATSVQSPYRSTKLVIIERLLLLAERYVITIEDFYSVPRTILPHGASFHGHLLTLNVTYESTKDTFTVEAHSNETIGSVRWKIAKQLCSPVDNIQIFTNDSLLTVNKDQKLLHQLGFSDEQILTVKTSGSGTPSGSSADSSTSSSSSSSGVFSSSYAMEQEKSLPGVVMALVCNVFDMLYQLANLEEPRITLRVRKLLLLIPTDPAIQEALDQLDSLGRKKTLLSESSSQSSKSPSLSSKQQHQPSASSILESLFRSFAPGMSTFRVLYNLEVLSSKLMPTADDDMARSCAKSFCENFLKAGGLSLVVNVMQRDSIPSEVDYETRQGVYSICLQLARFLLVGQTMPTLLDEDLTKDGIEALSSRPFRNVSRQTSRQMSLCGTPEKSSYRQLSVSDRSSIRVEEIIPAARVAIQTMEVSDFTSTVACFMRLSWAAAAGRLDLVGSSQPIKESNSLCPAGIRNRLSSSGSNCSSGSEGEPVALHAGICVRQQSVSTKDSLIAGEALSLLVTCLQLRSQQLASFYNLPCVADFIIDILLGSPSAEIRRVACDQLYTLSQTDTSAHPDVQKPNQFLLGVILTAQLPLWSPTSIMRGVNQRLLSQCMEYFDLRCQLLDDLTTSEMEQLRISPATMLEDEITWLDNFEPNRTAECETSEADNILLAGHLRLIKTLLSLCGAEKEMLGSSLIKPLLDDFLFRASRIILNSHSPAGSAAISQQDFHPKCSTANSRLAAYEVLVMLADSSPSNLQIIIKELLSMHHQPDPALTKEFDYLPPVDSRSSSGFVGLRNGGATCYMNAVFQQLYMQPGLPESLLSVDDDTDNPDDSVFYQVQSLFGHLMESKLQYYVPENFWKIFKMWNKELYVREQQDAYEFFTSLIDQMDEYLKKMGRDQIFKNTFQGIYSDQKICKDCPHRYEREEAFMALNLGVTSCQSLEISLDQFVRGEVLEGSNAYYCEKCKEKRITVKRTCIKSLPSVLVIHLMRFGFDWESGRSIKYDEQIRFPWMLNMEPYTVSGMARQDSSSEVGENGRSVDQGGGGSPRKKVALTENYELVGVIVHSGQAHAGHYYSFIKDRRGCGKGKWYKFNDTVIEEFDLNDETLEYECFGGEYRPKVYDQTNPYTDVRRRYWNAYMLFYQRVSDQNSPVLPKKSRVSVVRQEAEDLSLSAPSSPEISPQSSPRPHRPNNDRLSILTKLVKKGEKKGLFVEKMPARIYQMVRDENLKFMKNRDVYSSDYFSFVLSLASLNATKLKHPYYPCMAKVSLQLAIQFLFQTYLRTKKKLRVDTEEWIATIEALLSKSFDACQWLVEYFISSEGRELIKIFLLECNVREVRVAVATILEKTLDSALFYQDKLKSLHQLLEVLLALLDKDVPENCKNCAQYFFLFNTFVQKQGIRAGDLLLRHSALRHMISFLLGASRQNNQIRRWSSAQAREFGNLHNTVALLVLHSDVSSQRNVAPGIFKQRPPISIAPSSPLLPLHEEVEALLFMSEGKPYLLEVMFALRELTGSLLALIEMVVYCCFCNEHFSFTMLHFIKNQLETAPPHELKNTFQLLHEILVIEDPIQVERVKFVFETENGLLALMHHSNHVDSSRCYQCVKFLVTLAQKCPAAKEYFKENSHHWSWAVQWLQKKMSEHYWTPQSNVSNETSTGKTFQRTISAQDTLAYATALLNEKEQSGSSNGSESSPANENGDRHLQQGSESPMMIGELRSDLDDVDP

Cl.O=C(CCl)N1CCn2ncc(O)c2C1
log2 ratio of Biotin-Ahx-Ub-VS probe labelling (USP19): -0.754
log2 ratio of Biotin-Ahx-Ub-VS probe labelling (USP24): -1.05 (active)
log2 ratio of Biotin-Ahx-Ub-VS probe labelling (USP25): -0.877
log2 ratio of Biotin-Ahx-Ub-VS probe labelling (USP28): -1.17 (active)
